Source: publication PMC4336329 (PLoS ONE, 2015)
Among all 310,000 compounds or so, about 14,000 (4.5%) showed an effect of 50% or more. The effect is printed as a negative number. Many of the other results were omitted from the sample, so strong results are more common in it than they were.

What follows are molecules tested against human ether-à-go-go-related gene (hERG) potassium channel (human, UniProt Q12809) (assay: primary screen, population patch clamp on CHO cells stably expressing hERG; higher = less effect of the substance).
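Further: peak tail current of the secondary pulse compared with the same well before compound.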

Chain of human ether-à-go-go-related gene (hERG) potassium channel (Q12809 whole entry, looked up): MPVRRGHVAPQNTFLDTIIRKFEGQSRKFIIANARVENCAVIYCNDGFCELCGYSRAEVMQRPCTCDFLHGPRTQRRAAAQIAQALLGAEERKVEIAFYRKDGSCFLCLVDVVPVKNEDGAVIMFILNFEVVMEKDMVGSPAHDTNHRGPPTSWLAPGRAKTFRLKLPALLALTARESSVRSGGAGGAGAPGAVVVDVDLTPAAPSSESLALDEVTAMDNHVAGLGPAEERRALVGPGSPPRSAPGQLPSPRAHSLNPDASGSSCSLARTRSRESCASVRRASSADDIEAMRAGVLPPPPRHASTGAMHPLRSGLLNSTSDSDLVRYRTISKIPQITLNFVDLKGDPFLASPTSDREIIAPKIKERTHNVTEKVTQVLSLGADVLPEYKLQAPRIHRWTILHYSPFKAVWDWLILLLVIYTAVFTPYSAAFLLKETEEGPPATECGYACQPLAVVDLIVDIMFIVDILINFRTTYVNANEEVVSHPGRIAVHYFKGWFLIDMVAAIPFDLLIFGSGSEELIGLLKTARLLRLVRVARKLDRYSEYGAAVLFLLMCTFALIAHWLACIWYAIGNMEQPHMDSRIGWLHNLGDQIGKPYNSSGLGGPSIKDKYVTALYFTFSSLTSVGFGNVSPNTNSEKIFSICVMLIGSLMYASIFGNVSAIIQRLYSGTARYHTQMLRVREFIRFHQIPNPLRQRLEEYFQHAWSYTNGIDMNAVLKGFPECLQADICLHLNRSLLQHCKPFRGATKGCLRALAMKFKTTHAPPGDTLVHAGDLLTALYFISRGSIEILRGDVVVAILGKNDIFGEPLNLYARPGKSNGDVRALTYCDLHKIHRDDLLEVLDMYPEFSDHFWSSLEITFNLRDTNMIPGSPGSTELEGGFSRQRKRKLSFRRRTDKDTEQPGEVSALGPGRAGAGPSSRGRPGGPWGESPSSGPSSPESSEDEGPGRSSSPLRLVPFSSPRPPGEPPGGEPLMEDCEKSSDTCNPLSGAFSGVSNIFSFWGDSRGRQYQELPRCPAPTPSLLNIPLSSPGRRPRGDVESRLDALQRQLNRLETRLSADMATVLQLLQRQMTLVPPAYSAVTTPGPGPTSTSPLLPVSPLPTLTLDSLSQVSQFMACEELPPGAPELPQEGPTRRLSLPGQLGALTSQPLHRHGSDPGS

Row | SMILES | hERG current change (%, negative = inhibition) at 10uM
1 | CC1(C)C(C=C(Cl)Cl)C1C(=O)Nc1ccc([N+](=O)[O-])cc1 (stereo not shown) | 18.9%
2 | Cl.NC(=O)c1c(NC(=O)Cc2ccccc2)sc2c1CCN(Cc1ccccc1)C2 | 7.96%
3 | Cc1c(Cl)cccc1NC(=S)N(CCCN1CCOCC1)Cc1ccco1 | -43.9%
4 | CN(CC(=O)Nc1ccccc1Cl)CC(=O)Nc1sc2c(c1C(N)=O)CCC2 | -66.2%
5 | Cc1cc[n+](Cc2ccccc2)cc1.[O-][Cl+3]([O-])([O-])[O-] | 18.9%
6 | O=C1OCCN/C1=C\C(=O)c1ccc(Cl)cc1 | 14.5%
7 | C=CCNC(=O)CN(Cc1ccccc1)S(=O)(=O)c1ccccc1 | -4.02%
8 | CCn1ccnc1CN1CCCC(C(=O)c2cc(F)ccc2OC)C1 (stereo not shown) | -33%
9 | C=C[C@]1(C)C[C@@H](OC(=O)CSCCN(CC)CC)[C@]2(C)C(C)CC[C@]3(CCC(=O)[C@H]32)[C@@H](C)[C@@H]1O.O=C(O)/C=C/C(=O)O (stereo partly shown) | -68.3%
10 | CCc1c(C)nc2ncnn2c1Nc1ccc(C#N)c(Cl)c1 | -50.6%
11 | O=C(c1ccc(Cl)cc1)C1CCCN(Cc2ccc3ncccc3c2)C1 (stereo not shown) | -64.3%
12 | Cc1ccc(N2CC(C(=O)NCCN3CCOCC3)CC2=O)cc1C (stereo not shown) | 10.2%
13 | COc1ccc(-c2csc(N(Cc3ccccc3)C(=O)COc3ccc(Cl)cc3)n2)cc1 | 4.31%
14 | CCCn1c(N2CCC(Cc3ccccc3)CC2)nc2c1c(=O)[nH]c(=O)n2C | -51.2%
15 | Cc1cc(=O)oc2c3c(cc(OCC(=O)NCCCn4ccnc4)c12)OC(C)(C)CC3 | -32.1%
16 | CSC1=N/C(=C\c2ccccc2C)C(=O)S1 | 23.9%
17 | COc1ccc(CNC(=O)c2coc(=O)c3ccccc23)cc1 | -27.3%
18 | O=c1c2ccccc2nc2n1CCC2 | 13.6%
19 | N/C(=N\OC(=O)CCCOc1ccccc1)c1ccccc1 | 7.28%
20 | Cc1cccn2c(=O)nc(SCC(=O)N3CCCC3)nc12 | -22.6%
21 | CCOC(=O)c1c([N+](=O)[O-])c(C)[nH]c(=O)c1C#N | 21.1%
22 | O=c1cc(NS(=O)(=O)c2ccccc2)nc(SCc2ccccc2Cl)[nH]1 | 6.99%
23 | Cc1c(C(=O)NCc2ccccn2)sc2nc(-c3ccc(F)cc3)cn12 | -10.2%

Row | SMILES | hERG current change (%, negative = inhibition) at 10uM
24 | CC(=O)n1cc([C@@H]2C=C(C(=O)Nc3ccccc3)O[C@H](OCCCCO)C2)c2ccccc21 | -54.5%
25 | CCCOc1ccc(C(O)C(CN2CCOCC2)c2ccccc2)cc1.Cl (stereo not shown) | 1.07%
26 | Cc1ccn2c(=O)nc(SCC(=O)c3ccc(Cl)cc3)nc2c1 | -31.2%
27 | Cc1nn(-c2ccccc2)c2c1C1(C(=O)N(C(C)C)c3ccccc31)C(C#N)=C(N)O2 (stereo not shown) | -1.88%
28 | OCC1(CCOc2ccccc2)CCN(CCCn2cccn2)CC1 | -73.1%
29 | O=C(NCCO)/C(=C\c1cccc([N+](=O)[O-])c1)NC(=O)c1ccco1 | 6.73%
30 | CC1CCCCN1C(=O)CSc1nnc(-c2ccco2)n1C (stereo not shown) | 4.88%
31 | COc1cc(OC)cc(-c2oc(=O)c3cc(OC)c(OC)cc3c2/C=C/c2ccc(F)cc2)c1 | 4.91%
32 | CCOC(=O)N1CCN(C(=O)CSc2ccc(-c3ccncc3)nn2)CC1 | -0.414%
33 | O=[N+]([O-])c1ccc(CN2CCOCCOCCN(Cc3ccc([N+](=O)[O-])cc3)CCOCC2)cc1 | -77.8%
34 | O=C(O)C(=O)O.OC(CNC1CCCc2ccccc21)COc1c(Cl)cccc1Cl (stereo not shown) | -56.5%
35 | CN(C)CCNC(=O)c1cc(Sc2ccc(F)cc2)nc2ccccc12 | -72.5%
36 | Cc1nn(-c2ccccn2)c2c1C(c1ccncc1)C1=C(CC(C)(C)CC1=O)N2 (stereo not shown) | -50.8%
37 | CCOC(=O)C1CCCN(Cc2ccc(OCc3ccccc3)c(OC)c2)C1.O=C(O)C(=O)O (stereo not shown) | -62.2%
38 | CCCCn1c(N)c(N(CCOC)C(=O)CSCc2c(C)noc2C)c(=O)[nH]c1=O | 17.1%
39 | COc1ccccc1NS(=O)(=O)c1ccc(N/N=C(\C)C(C)C)c([N+](=O)[O-])c1 | 9.29%
40 | O=C(/C=C\c1ccccc1)NCC(=O)N/N=C/c1ccc(O)cc1O | 9.48%
41 | CC(C)N1CCc2c(sc(NC(=O)c3ccc(C(=O)c4ccccc4)cc3)c2C(N)=O)C1.Cl | -38.2%
42 | Clc1ccc(-c2csc(N/N=C\c3cccnc3)n2)cc1 | 6.05%
43 | COC(=O)c1nn(-c2ccccc2)c(Cl)c1/C=N/OCc1ccc(Cl)cc1Cl | 20.6%
44 | COC(=O)c1c2c(nc3ccccc13)CCC2 | -3.81%
45 | Cc1ccc(NC(=O)COC(=O)COc2ccc3ccc(=O)oc3c2)cc1[N+](=O)[O-] | 3.51%
46 | COc1ccc(C)cc1NC(=O)CCN1CCCC1 | 2.36%

Row | SMILES | hERG current change (%, negative = inhibition) at 10uM
47 | CCCOc1ccc(N2CC(C(=O)Nc3ccccc3C(=O)NC)CC2=O)cc1 (stereo not shown) | -71.8%
48 | c1ccc2sc(SCSc3nc4ccccc4s3)nc2c1 | 15.8%
49 | N#CC1(NC(=O)COC(=O)C23CC4CC(CC(O)(C4)C2)C3)CCCCC1 | 4.38%
50 | C=CCn1c(SCC(=O)N2CCOCC2)nc2c([nH]c3ccccc32)c1=O | -52.9%
51 | S=c1[nH]nc(-c2ccco2)n1/N=C/c1c(Cl)cccc1Cl | -10.9%
52 | Cc1ccc(F)cc1NC(=O)C12CC3CC(C1)CC(n1cnc([N+](=O)[O-])n1)(C3)C2 | -52.8%
53 | CCCc1nc(SCC(=O)N2c3ccccc3CC2C)c2c(C)c(C)sc2n1 (stereo not shown) | 14.1%
54 | COCCNC(=O)c1cccc(OC2CCN(Cc3ccc(F)cc3OC)CC2)c1 | -23.1%
55 | O=C(NCCCN1CCCC1=O)c1cc(S(=O)(=O)N2CCOCC2)ccc1Cl | 13.9%
56 | CCC(=O)OC1(C)C(=O)C=C2C=C(C3CC3)OC=C2C1=O (stereo not shown) | 12.5%
57 | O=C(CCC(=O)NC1CCN(Cc2ccccc2)CC1)NCc1ccco1 | -1.88%
58 | OCCN=C1CCCc2c1[nH]c1ccc(Cl)cc21 | -18%
59 | COC1CCN(C(=O)CC2C(=O)NCCN2CC2CCCCC2)CC1 (stereo not shown) | 13.3%
60 | Clc1ccc(Cn2ncc3c(NCc4ccccc4)ncnc32)cc1 | -1.94%
61 | Cc1cccc(-n2cnc3cc(C(=O)N4CCc5ccccc54)ccc32)c1 | -61.5%
62 | COC(=O)c1ccccc1NC(=O)C1CCN(C(=O)N2CCOc3ccccc32)CC1 | -59.6%
63 | Cn1ccc(NS(=O)(=O)c2cc(Br)ccc2Br)n1 | 0.158%
64 | Cc1cc(NC(=O)c2cc(CC(C)C)on2)n(-c2ccccc2)n1 | 9.57%
65 | CC1CCN(C(=O)C2CCCCN2S(=O)(=O)c2cccc([N+](=O)[O-])c2)CC1 (stereo not shown) | 1.35%
66 | CN(C)C1(CNC(=O)C2CCN(S(=O)(=O)c3cccc(C(F)(F)F)c3)CC2)CCCCC1 | -34.6%
67 | CCOC(=O)CCC(=O)N1CCOCCOCCN(C(=O)CCC(=O)OCC)CCOCC1 | -7.63%
68 | COCCCn1c(=O)c2sccc2n2c(CCCC(=O)NCc3ccccc3OC)nnc12 | -19.9%
69 | CCOC(=O)c1cnc2ccc(C)cc2c1Sc1ccccc1C(=O)OC | -2.26%

Row | SMILES | hERG current change (%, negative = inhibition) at 10uM
70 | C/C(CCc1ccc2c(c1)OCO2)=N\NC(=O)c1ccccc1 | 9.96%
71 | Cn1c(C(=O)NCCN2CCc3ccccc3C2)cc2c(=O)n(C)c3ccccc3c21 | -11.8%
72 | Cc1ncc(CO)c2cc(C(N)=O)c(=Nc3ccccc3)oc12 | -27.7%
73 | CN(CCC#N)C(=S)Nc1ccc(Oc2ccccc2)cc1 | -28.6%
74 | CCNC(=S)N1CCN(Cc2ccccc2)CC1.O=C(O)C(=O)O | -59.9%
75 | CCC(CC)C(=O)NC12CC3CC(CC(C3)C1)C2 | 5.15%
76 | CN(Cc1ccccc1)S(=O)(=O)c1ccc(NS(C)(=O)=O)cc1 | -55.5%
77 | C=CCN1C(=O)c2ccc(C(=O)N3CCN(S(=O)(=O)c4cccc(F)c4)CC3)cc2C1=O | -62.7%
78 | CCOC(=O)CNC(=O)CSc1nnc(NC(=O)c2ccc3c(c2)OCO3)s1 | 3.8%
79 | CC(C)C[C@H](NC(=O)NCCC1=CCCCC1)C(=O)O | -4.82%
80 | CN(C)CCNC(=S)Nc1ccc(F)c(F)c1F | 22.3%
81 | Cc1c(CC(=O)N2CCN(C(=O)C3COc4ccccc4O3)CC2)c(=O)oc2cc(O)ccc12 (stereo not shown) | -44.7%
82 | Cc1ccc2nc3c(cc(C(=O)NCCCn4ccnc4)n3C)c(=O)n2c1 | -34.1%
83 | CCCOc1ccc(N2C(=O)CC(N(CCc3ccc(OC)cc3)C(=O)c3ccccc3)C2=O)cc1 (stereo not shown) | -10.6%
84 | COc1cc2ccccc2cc1C(=O)NNC(=O)c1ccccc1O | 7.31%
85 | COc1cc(C(=O)OCCN2CCCCC2)ccc1O.Cl | 3.87%
86 | O=C(Nc1ccc(Br)cc1Br)c1cccc2c1C(=O)N(C1CCCCC1)C2 | 12.8%
87 | COc1ccc(C(=O)N2CCC3(CC2)NCCc2[nH]cnc23)cc1 | -18.8%
88 | NC(=O)CSC1=Nc2ccccc2C2=NC(CC(=O)NCc3cccs3)C(=O)N12 (stereo not shown) | 11.2%
89 | CC(C)C[C@H](NC(=O)c1nc[nH]c1C(=O)NCc1ccccc1)C(=O)OCc1ccccc1 | -7.88%
90 | CCc1ccc([C@@H]2C[C@H]3CN(Cc4ccccc4OC)C(=O)[C@]34CCCN24)cc1 | -70.7%
91 | COC(=O)CCCC[C@@H]1SC[C@@H](NC(=O)OC)[C@@H]1NC(=O)OC | 5.49%
